Laboratory results: PubChem BioAssay AID1460 (National Center for Advancing Translational Sciences (NCATS), 2008)
The campaign covered roughly 270,000 compounds. About 5,800 (2.1%) were called active. A call without a number means that no potency is given here. Another 16% or so got no clear call; they are omitted. Calls follow the shape of the dose curve; as a rule, active = well fitted inhibition curve with a large enough effect; inconclusive = small, poorly fitted or top-dose-only effect; inactive = flat fitted curve, though single readings scatter. This excerpt belongs to a sample that is enriched for actives.

What follows are molecules tested against Microtubule-associated protein tau (Homo sapiens) (UniProt P10636) (assay: qHTS for Inhibitors of Tau Fibril Formation, Thioflavin T Binding). Conditions: recombinant tau K18 P301L (four-repeat tau fragment), heparin-induced fibrillization, ThT fluorescence; series mostly up to 57.4 µM.
Summary of the method: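 Aggregation was driven by heparin (20 uM final) acting on recombinant tau […] bearing P301L in 100 mM sodium acetate pH 7; fibrils were detected with Thioflavin T.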
Also: nearly all actives have a fitted effect of over 55% in size.
Potency is read from the fitted curve at half-maximal effect.

Microtubule-associated protein tau (Homo sapiens), sequence (P10636 561-689 P618L limits assumed): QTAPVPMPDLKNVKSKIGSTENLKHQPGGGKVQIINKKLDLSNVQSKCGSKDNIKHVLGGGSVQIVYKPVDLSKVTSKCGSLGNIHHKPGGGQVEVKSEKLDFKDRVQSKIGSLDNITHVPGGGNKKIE

Row | SMILES | Potency
1 | Cc1oc2c(c1C(=O)Nc1ccc(F)c(F)c1)C1=NCCN1C=N2 | inactive
2 | O=C(Nc1ccc(C(=O)OCc2cc(=O)n3nc(C4CC4)sc3n2)cc1)c1ccc(F)cc1 | inactive
3 | CCOc1ccccc1CNC(=O)c1ccc2c(c1)nc1n2CCC(C)C1 (stereo not drawn) | inactive
4 | Cc1[nH]c2ccccc2c1SCC(=O)Nc1nccs1 | inactive
5 | CCOC(=O)c1cc2n(c1N)-c1ccccc1C2=O | 14.1 µM (active)
6 | CCOC(=O)C1=C(O)CSC1=Nc1cccc(Cl)c1 | inactive
7 | COc1ccc(C(=O)NN2C(=O)C3C(c4ccccc4)C=CC(c4ccccc4)C3C2=O)cc1 (stereo not drawn) | inactive
8 | Cc1c(-c2nc(-c3ccc4c(c3)OCO4)no2)nnn1-c1ccc(Br)cc1F | inactive
9 | Cc1cc(C)cc(NC(=O)Cn2nc(N3CCN(c4ccccc4)CC3)ccc2=O)c1 | inactive
10 | CCC(=O)Nc1cccc(-c2nc3cc(C)ccc3o2)c1 | inactive
11 | O=C(Cc1ccc(F)cc1)N/N=C/c1ccc2c(c1)OCO2 | inactive
12 | CN(C)CCCN(C(=O)COc1ccccc1)c1nc2c(Cl)cccc2s1 | inactive
13 | Cn1c(=O)n(Cc2c(F)cccc2Cl)c(=O)c2c1nc1n2CCN1c1ccc(F)cc1 | inactive
14 | CCc1ccc(NC(=O)c2cc3c(=O)n(Cc4cccnc4)ccc3nc2C)cc1 | inactive
15 | O=C1C(c2ccccn2)=[N+]([O-])c2ccccc21 | 3.98 µM (active)
16 | COc1ccccc1CNc1ccc(-c2nc(-c3ccccc3C)no2)cc1[N+](=O)[O-] | inactive
17 | CC(=O)Nc1cccc(NC(=O)CSc2cn(CC(=O)N3CCCC3)c3ccccc23)c1 | inactive
18 | Cc1ccccc1CNC(=O)CSc1nnc(C)c2c(C)n(-c3ccccc3)nc12 | inactive
19 | O=C1CSC2(C(=O)N(Cc3ccccc3)c3ccccc32)N1c1cccc(F)c1 (stereo not drawn) | inactive
20 | Cc1cccc(Oc2c([N+](=O)[O-])c(=O)n(C)c3ccccc23)c1 | 14.1 µM (active)
21 | CCOC(=O)c1ccc(CN(Cc2ccccc2)S(=O)(=O)c2ccc(Cl)cc2)cc1 | inactive

Row | SMILES | Potency
22 | Cc1c2cnn(-c3ccccc3)c(=O)c2c(C)n1C(C)C(=O)Nc1ccc(Br)cc1F (stereo not drawn) | inactive
23 | C=Cc1ccc(Cn2c(C(=O)O)c(CNC3CCCC3)c3ccc(C)cc32)cc1 | inactive
24 | CC(=O)Nc1ccc(-c2csc(NC=C3C(=O)OC(C)(C)OC3=O)n2)cc1 | inactive
25 | COc1ccccc1N1CCN(C2C(=O)c3ccccc3N2C(C)=O)CC1 (stereo not drawn) | inactive
26 | CCN1CCN(c2ncc3c(n2)CC(c2ccccc2O)CC3=O)CC1 (stereo not drawn) | inactive
27 | CC1CCCN(c2nc3c(S(=O)(=O)c4ccc(C(C)C)cc4)nnn3c3ccsc23)C1 (stereo not drawn) | inactive
28 | CN=C1C=C/C(=N/N=c2\ccn(O)cc2C)C=C1C | 6.31 µM (active)
29 | NNc1nc2c(Cl)cccc2s1 | 22.4 µM (active)
30 | COc1ccc(-c2nc3ccc(C(=O)NCc4ccc(C)cc4)cc3nc2-c2ccc(OC)cc2)cc1 | inactive
31 | Oc1ccc(N=Cc2c(O)ccc3ccccc23)cc1 | 12.6 µM (active)
32 | COc1cccc(CNS(=O)(=O)c2cc3c(cc2C)n(C)c(=O)c(=O)n3C)c1 | inactive
33 | CC1=C(C(=O)Nc2ccccc2)C(c2ccco2)C(C#N)=C(SCC(N)=O)N1 (stereo not drawn) | inactive
34 | Cc1ccccc1Nc1c(-c2ccccc2)nc2ncccn12 | inactive
35 | COc1ccc(CCNc2ncnc3onc(-c4ccc(Cl)cc4)c23)c(OC)c1 | inactive
36 | COc1cc(C=O)c(Br)cc1OCC(=O)NCc1ccccc1 | inactive
37 | CN(CC(=O)Nc1ccc(N2CCOCC2)cc1)CC(=O)Nc1ccccc1[N+](=O)[O-] | inactive
38 | CN(C)c1ccc(N/C=C/C(=O)C(F)(F)F)cc1 | 10 µM (active)
39 | O=C(CN1C(=O)CCn2nc(-c3ccccc3)cc21)NCc1ccccc1 | inactive
40 | CCc1cccc(C)c1NS(=O)(=O)c1ccc(-c2cc(C)no2)s1 | inactive
41 | O=C(NC(Nc1nc2ccc([N+](=O)[O-])cc2s1)(C(F)(F)F)C(F)(F)F)c1ccccc1 | inactive
42 | CCC1=NN2C(=N)/C(=C/c3cc(C)n(-c4ccccc4)c3C)C(=O)N=C2S1 | inactive

Row | SMILES | Potency
43 | Brc1ccc(-c2csc(N/N=C/c3ccc4c(c3)OCO4)n2)cc1 | 4.47 µM (active)
44 | Cc1c(NC(=O)Nc2ccccc2)cccc1[N+](=O)[O-] | inactive
45 | O=C(c1cccc(Br)c1)N1CCN(Cc2cc(=O)n3nc(-c4ccccc4)sc3n2)CC1 | inactive
46 | Nc1nc(SCc2ccccc2Cl)n[nH]1 | inactive
47 | Cc1ccc(C(=O)N2c3ncnn3C3(CCCCC3)[C@@H]3CCCC[C@@H]32)cc1 | inactive
48 | COc1cccc(C(=O)Nc2nnc(S(=O)(=O)N3CCOCC3)s2)c1 | 3.16 µM (active)
49 | COc1ccccc1N1CCN(c2ccc(=O)n(CC(=O)NCc3ccc(OC(C)C)cc3)n2)CC1 | inactive
50 | O=C(Nc1cccc([N+](=O)[O-])c1)Nc1ccc(Cl)cn1 | inactive
51 | O=S(=O)(NCCc1nnc2ccc(SCc3ccc(Cl)cc3Cl)nn12)c1ccccc1 | inactive
52 | COC(=O)c1ccc(NC(=O)c2cc(Cl)ccc2OC)cc1 | inactive
53 | O=C(CSCc1cnn(-c2ccccc2)c1-n1cccc1)NCc1ccc(Cl)cc1 | inactive
54 | Cc1ccc2cccc(NC(=O)c3ccc(OC(C)C)cc3)c2n1 | inactive
55 | Cc1ccc(-n2c(SCC(=O)Nc3cccc(F)c3)nc3c(oc4ccccc43)c2=O)cc1C | inactive
56 | CN(C)c1ccc(/C=C/C(=O)c2ccc(C(C)(C)C)cc2)cc1[N+](=O)[O-] | inactive
57 | CCOC(=O)c1sc(=S)n2c1[nH]c(=O)c1ccc(C(=O)OC)cc12 | 7.08 µM (active)
58 | CCOC(=O)C1CCC(CN(Cc2ccc(OC)cc2)S(=O)(=O)c2ccc(F)c(C(=O)Nc3cc(C)ccc3C)c2)CC1 (stereo not drawn) | inactive
59 | COc1cc(-c2noc(-c3ccc(N4CCCC4)c([N+](=O)[O-])c3)n2)cc(OC)c1OC | inactive
60 | COc1ccccc1CNC(=O)c1ccccc1NC(=O)c1nsc2ccccc12 | inactive
61 | O=C(NNc1c2ccccc2nc2ccccc12)c1cc2ccccc2cc1O | 2 µM (active)
62 | CC1Cc2cc(S(=O)(=O)CCC(=O)NCc3ccc(Cl)cc3)ccc2N1C(=O)C1CC1 (stereo not drawn) | inactive
63 | CNC(=S)Nc1ccc([N+](=O)[O-])cc1 | inactive
